Rows were chosen to be rich in hits. Some 4.1% of all compounds tested hit in one or more screens of this group.
MEKK2mut PB1 HTS: signal of MEK5 binding to mutant human MEKK2 PB1 domain. bead flow cytometry, Alexa488-MEK5 binding to MEKK2 mutant. percent response, % at 10 µM. 290,000 tested, 0.35% active; in the data active = percent response above about 24%, passing the limit was not always enough
CHT inh: inhibits the human high affinity choline transporter; 310,000 tested, 0.86% active; Q9GZV3; B-score at 10 µM; AID 488975; CHT-expressing cells, membrane potential dye, choline response; active compounds read low;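 active = B-score over 3 SD under the library average, and starting fluorescence ratio not unusually high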;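 also: choline stimulus applied at its EC90 after an EC20 pre-addition; B-score computed on integrated fluorescence ratio after choline addition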
Target sequence (Q9GZV3 whole entry, looked up): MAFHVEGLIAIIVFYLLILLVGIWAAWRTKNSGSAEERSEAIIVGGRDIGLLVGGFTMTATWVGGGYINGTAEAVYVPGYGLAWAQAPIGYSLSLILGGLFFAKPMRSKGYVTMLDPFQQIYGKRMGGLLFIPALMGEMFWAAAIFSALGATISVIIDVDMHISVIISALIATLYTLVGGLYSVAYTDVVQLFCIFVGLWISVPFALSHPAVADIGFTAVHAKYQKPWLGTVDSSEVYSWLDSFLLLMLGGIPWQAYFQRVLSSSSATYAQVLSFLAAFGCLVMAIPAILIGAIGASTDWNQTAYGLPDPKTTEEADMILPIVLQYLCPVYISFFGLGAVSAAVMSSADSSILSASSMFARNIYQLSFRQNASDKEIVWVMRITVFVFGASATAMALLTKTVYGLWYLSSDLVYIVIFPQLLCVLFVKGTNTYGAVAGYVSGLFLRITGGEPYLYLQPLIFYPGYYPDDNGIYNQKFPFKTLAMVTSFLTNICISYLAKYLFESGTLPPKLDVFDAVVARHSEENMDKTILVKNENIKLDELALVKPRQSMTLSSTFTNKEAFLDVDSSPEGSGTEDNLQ
MEKK3 PB1 HTS: MEKK3-MEK5 PB1 interaction, increase or decrease. bead-based flow cytometry, Alexa488-MEK5 binding to MEKK3; actives lie on both sides; 0 = blocked by unlabeled MEK5, 100 = vehicle. binding response (% of control), % at 10 µM. 290,000 tested, 1.4% active;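 active = binding response more than 3 SD above or below the average of its plate-row segment, actives on both sides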;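 also: Alexa488 bead fluorescence after subtracting the streptavidin-only scavenger bead signal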
SUMO Mot1 rescue: SUMOylation pathway inhibition by Mot1-301 growth rescue; S. cerevisiae Mot1-301 growth rescue, ATP luminescence, 38.5C; percent above DMSO median, 100 means doubled; growth rescue, % at 18.8 µM; 320,000 tested, 1% active;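 active = every valid replicate shows activation above 250% relative to neutral control wells; inactive = the rest, any valid replicate at or below 250%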;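 also: OY570 slx delta 5 strain wells were the positive control but not used for scaling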
MEKK2 WT-MEK5: raises or lowers MEK5 binding to wildtype human MEKK2 PB1 domain | Q9Y2U5 | binding response (% of control), % at 10 µM | 290,000 tested, 1.1% active | bead flow cytometry, Alexa488-MEK5 binding to MEKK2 WT; actives lie on both sides; in the data active = binding response below about 67% or above about 130%
CHT allo act: allosterically activates the human high affinity choline transporter. Q9GZV3. CHT-expressing cells, membrane potential dye, choline EC20; active compounds read high; LV-AA mutant CHT in HEK293 cells. B-score at 10 µM. 310,000 tested, 0.49% active;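 active = initial fluorescence not abnormally high and integrated response B-score, plate-corrected, over 3 SD above library mean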
Mot1 SUMO dose: inhibits SUMO pathway, affecting Mot1-301 yeast growth; shares compounds with SUMO Mot1 rescue; S. cerevisiae Mot1-301 galactose growth, ATP luminescence, 24 h; -100 = growth of slx-deleted rescue strain; growth activity, percent, % at 42 µM; 2,300 tested, under 10 active; AID 493004;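 active = Signal drops as the depositor expects, and the fitted half-maximal dose is no more than ten times the top valid tested dose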;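 also: more negative values mean stronger growth rescue toward the control strain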
* marks the source's active call; other numbers are inactive results; i = inactive; x = no result shown; + = active, no number; [ ] = remark or other dose.

SMILES | MEKK2mut PB1 HTS | CHT inh | MEKK3 PB1 HTS | SUMO Mot1 rescue | MEKK2 WT-MEK5 | CHT allo act | Mot1 SUMO dose
O=C(N1CCOCC1)C1(S(=O)(=O)c2ccccc2)CC=CC1 | 0.0 | i | 100.0 | 639.3* | 94.0 | i | -0.4
CCCNC(=O)c1ccc(N2CCC3(CC2)CC(c2cccc(Br)c2)=NO3)c(NC(=O)c2ccc(Cl)c([N+](=O)[O-])c2)c1 | x | i | x | 2.6 | x | i | x
Cc1cc(C)nc(NS(=O)(=O)c2ccc(N3C(=O)c4ccccc4C3=O)cc2)n1 | 0.0 | i | 121.0 | -29.2 | 103.0 | i | x
O=C(CN1C(=O)C(=O)N(C2CCCC2)C1=O)Nc1ccccc1OC(F)F | x | x | x | 37.0 | x | x | x
CC(=O)[C@H]1[C@H](c2cccc(Cl)c2)C(C#N)(C#N)[C@@H]2c3ccccc3C=CN21 | 17.0 | i | 103.0 | 30.8 | 100.0 | i | x
CC(=O)Nc1ccc(S(=O)(=O)Nc2ccc3c(c2)C(=O)OC3)cc1 | -4.0 | i | 100.0 | 703.7* | 98.0 | i | 0.7
CCOC(=O)Cn1c(COc2ccccc2OC)[n+](C)c2ccccc21 | x | i | x | -2.4 | x | i | x
CCOC(=O)C1CCCN(C(=O)c2cc(-c3ccc(F)cc3)nc3ccccc23)C1 (stereo not drawn) | 0.0 | i | 110.0 | 463.4* | 105.0 | i | -0.1
Clc1ccc(N=c2ssnc2Cl)nc1 | -11.0 | i | 101.0 | 654.8* | 85.0 | i | 0.1
O=C1CC(N(CCc2ccccc2)C(=S)Nc2ccccc2)C(=O)N1c1ccc(F)cc1 (stereo not drawn) | 4.0 | i | 105.0 | 699.6* | 105.0 | i | 0.2
CCCC(=O)NC(C)c1nc2ccccc2[nH]1 (stereo not drawn) | 6.0 | i | 110.0 | 594.7* | 113.0 | i | 0.5
Cc1ccc2cccnc2c1N | 2.0 | i | 102.0 | -5.7 | 103.0 | i | x
Cn1c(=O)c2cc(S(=O)(=O)NC(Cc3ccccc3)C(=O)NCc3ccco3)ccc2n(C)c1=O (stereo not drawn) | -4.0 | i | 99.0 | -18.9 | 98.0 | i | x
COc1ccc(S(=O)(=O)Nc2ccc(NC(C)=O)cc2)cc1OC | 0.0 | i | 100.0 | + | 99.0 | i | -0.1
CCCCc1ccc(-n2c(Cc3cccs3)n[nH]c2=S)cc1 | -7.0 | i | 114.0 | -8.2 | 97.0 | i | x
Nc1nc(-c2ccc(Cl)cc2)nc(-c2ccc(Cl)cc2)n1 | -11.0 | i | 64.0 | 941.9* | 61.0 | i | 0.4
CCOc1cc(-c2nccc3cc(OC)c(OC)cc23)cc(OCC)c1OCC | 7.0 | i | 102.0 | 2.1 | 109.0 | i | x
CCN(CC)/C(=N\S(=O)(=O)c1ccc(F)cc1)c1ccccc1 | 7.0 | i | 108.0 | 550.9* | 107.0 | i | -0.2[21 µM]
CC(=O)c1ccc(NC(=O)CSc2nnc(-c3ccco3)o2)cc1 | -4.0 | i | 102.0 | 426.1* | 102.0 | i | 0.0
Cc1ccc(C)c(C(C)NC(=O)c2ccncc2)c1 (stereo not drawn) | 3.0 | i | 100.0 | 751.6* | 103.0 | i | -0.4
COc1ccc2c(c1)[C@H]1[C@H](CO2)[C@H](c2ccccc2)[C@]2(C)C(=O)Nc3ccc(Br)cc3C(=O)N12 | x | x | x | 548.5* | x | x | -0.8
CCOc1ccc(Br)cc1S(=O)(=O)NCCN1CCCC1 | 0.0 | i | 101.0 | 34.0 | 105.0 | i | x
O=C(CSc1ncccn1)c1ccccc1Br | 1.0 | i | 103.0 | 435.6* | 102.0 | i | -1.3
Cc1cc(=O)c(C(=O)O)cn1Nc1ccc(Cl)cc1 | 6.0 | i | 107.0 | + | 115.0 | i | -0.5
Cc1ccc2c(c1)c1c(n2CC(O)Cn2nc(C)c(Br)c2C)CCCC1 (stereo not drawn) | -6.0 | i | 95.0 | 468.8 | 91.0 | i | x
SMILES | MEKK2mut PB1 HTS | CHT inh | MEKK3 PB1 HTS | SUMO Mot1 rescue | MEKK2 WT-MEK5 | CHT allo act | Mot1 SUMO dose
O=C(/C=C/c1ccc(Cl)cc1Cl)Nc1cccc(S(=O)(=O)NC2=NCCCCC2)c1 | 3.0 | i | 106.0 | 546.8* | 119.0 | i | 0.7
CCc1nnc(NC(=O)CSc2ccc(-c3ccc(-n4cccn4)cc3)nn2)s1 | x | i | x | 781.3* | x | i | 0.1
N[C@@H](Cc1ccc(O)c(I)c1)C(=O)O | -4.0 | i | 101.0 | 639.7* | 101.0 | i | -0.5
C=CCNC(=S)N1CCN(c2cc3c(cc2F)c(=O)c(C(=O)O)cn3CC)CC1 | 2.0 | i | 100.0 | 11.6 | 99.0 | i | x
O=C(NNS(=O)(=O)c1ccccc1[N+](=O)[O-])c1ccccc1Cl | -9.0 | i | 104.0 | 89.3 | 99.0 | i | x
COCCNC(=O)C(c1ccncc1)N(C(=O)Cn1nnc2ccccc21)c1ccc(OC)cc1 (stereo not drawn) | 4.0 | i | 105.0 | x | 108.0 | i | x
O=c1c2cc(NC(=S)N3CCCCC3)ccc2nc2n1CCCCC2 | 1.0 | i | 102.0 | -17.6 | 101.0 | i | x
CNC(=O)c1ccccc1S(=O)c1ccccc1COC(C)=O (stereo not drawn) | 6.0 | i | 109.0 | 383.6* | 107.0 | i | -0.1
CCCS(=O)(=O)N1CCC(C(=O)N2CCC(Cc3ccccc3)CC2)CC1 | 8.0 | i | 96.0 | 698.5 | 99.0 | i | x
Cc1cc2nccc(-c3ccc(Cl)cc3Cl)n2n1 | 6.0 | i | 105.0 | 26.7 | 103.0 | i | x
CN(C(=O)COc1cc(=O)n(C)c2ccccc12)c1ccc(Cl)cc1 | 1.0 | i | 98.0 | 447.2* | 97.0 | i | -0.4
O=C(c1cccs1)N(C(=O)c1cccs1)c1ccc(Br)cn1 | 1.0 | i | 99.0 | 481.6* | 96.0 | i | -3.1
COc1ccc(Cl)cc1NC(=O)c1cc(-c2ccccc2O)n[nH]1 | -2.0 | i | 103.0 | -3.0 | 105.0 | i | x
Cc1cc(C)nc(-n2nc(C)cc2NC(=O)CNCc2ccccc2)n1 | -6.0 | i | 91.0 | + | 94.0 | i | 1.0
CCOC(=O)C1C(=O)OC(C)(C)C1C(CC)C(=O)c1c(C)cc(C)cc1C (stereo not drawn) | -9.0 | i | 90.0 | -8.6 | 91.0 | i | x
COC(=O)/C(=C/c1c[nH]c2ccccc12)NC(C)=O | -2.0 | i | 96.0 | -4.4 | 93.0 | i | x
CC1CCCC(N2C(=O)NC(NC(=O)c3ccco3)(C(F)(F)F)C2=O)C1C (stereo not drawn) | 1.0 | i | 99.0 | 510.3* | 98.0 | i | -0.6
CCCC(O)(CCC)C(=O)NNc1ccc(C)cc1 | -16.0 | i | 75.0 | 642.7* | 84.0 | i | 0.3
COC(=O)c1ccc(N2CCOCC2)c(NC(=O)c2cccnc2)c1 | 4.0 | i | 98.0 | -10.4 | 100.0 | i | x
COc1ccc2nc(SCC(=O)N(C)C3CCCCC3)[nH]c2c1 | x | x | x | 3.1 | x | x | x
O=C1CC2(CCN(C(=O)c3ccccc3Br)CC2)Oc2ccccc21 | x | i | x | 7.5 | x | i | x
CCc1c(C)nc2ncnn2c1Nc1ccccc1C | -4.0 | i | 94.0 | 119.7 | 92.0 | i | x
